SMILES strings stand for the structures. Records with an inconclusive call do not appear. Calls of active or inactive are those of the source. Calls follow the shape of the dose curve; as a rule, active = well fitted inhibition curve with a large enough effect; inconclusive = small, poorly fitted or top-dose-only effect; inactive = flat fitted curve, though single readings scatter.

Chain of Calcium and integrin-binding protein 1 (Homo sapiens) (Q99828 whole entry, looked up): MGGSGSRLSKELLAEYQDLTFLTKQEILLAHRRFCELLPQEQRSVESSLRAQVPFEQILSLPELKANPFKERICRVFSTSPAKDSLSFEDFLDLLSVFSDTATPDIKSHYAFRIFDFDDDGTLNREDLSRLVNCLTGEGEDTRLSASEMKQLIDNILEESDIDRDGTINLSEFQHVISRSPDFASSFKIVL

In the assay the target is Calcium and integrin-binding protein 1 (Homo sapiens) (UniProt Q99828). As to the kind of experiment: Primary qHTS for Identification of Calcium Integrin Binding Protein 1 (CIB1) Competitor (AID 1508620). Also: top concentration of the series differs between compounds. To be noted: CIB1-GST / FITC-alphaIIb peptide fluorescence polarization; series mostly up to 114 µM. Put shortly:
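Fluorescence polarization competition: GST-tagged CIB1 (1 uM final) preincubated with compound 15 min at room temperature, then FITC-labelled alphaIIb peptide (100 nM final) added. After 15 min at room temperature, polarization read at Ex 480/Em 540.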
(In general: Quantitative high-throughput screening tests each substance at several concentrations.)
For `O=C(O)c1ccc(O)c2ncc(N3CCCNCC3)cc12`, the result was inactive. Next, `CCOc1ccc(CCNC(=O)c2ccc(C(=O)c3ccccc3)cc2)cc1OCC`: “inactive”; `CCOc1ccc(CCNC(=O)c2cc3ccccc3n2Cc2cccc(C)n2)cc1OCC`: “inactive”. In the case of `O=S(=O)(Nc1ccccc1)c1ccc(NCc2ccc(Br)cc2O)cc1` it was “inactive”.

Values taken from PubChem BioAssay (NCATS).
